# Experimental data published in ChEMBL document CHEMBL3988442, “University of Dundee, Small-Polar-MMV Screening Library” (2021).
# Screen size: about 66,000 compounds; about 960 (1.5%) showed an effect of 50% or more. The sample holds strong results, similar compounds and a random draw of the others, so the mix is not that of the screen.
# System: Trypanosoma brucei
# Assay: Trypanosoma brucei 72 hour study
# Assay type: functional, organism-based
# Parameters: scale not given: in the data most compounds retested in dose-response had high values
smiles,measurement,setting,value
O=C(C1CCOCC1)N1C[C@H]2C[C@H](OCc3ccccc3)C[C@H]2C1,Percent Effect,"30.3 µM, […]",32.35%
CN(C)CCOCC1CN(Cc2ccsc2)Cc2nnn(C)c21.O=C(O)C(F)(F)F.O=C(O)C(F)(F)F (stereo not drawn),Percent Effect,"30.3 µM, […]",-20.25%
Cc1nc(C)n(C2CCCN(C(=O)c3ccc(NC4CC4)nc3)C2)n1 (stereo not drawn),Percent Effect,"30 µM, 30.03 µM",56.19%
Cc1nc(C)n(C2CCCN(C(=O)c3ccc(O)nc3)C2)n1 (stereo not drawn),Percent Effect,10 µM,-79.94%
Cc1nccn1C1CCCN(C(=O)c2ccc(N(C)C)nn2)C1 (stereo not drawn),Percent Effect,"30.3 µM, […]",-14.31%
Cc1nccn1C1CCCN(C(=O)c2ccc(N(C)C)nc2)C1 (stereo not drawn),Percent Effect,"30 µM, 30.03 µM",59.27%
CN(C)c1ccc(C(=O)N2CCCC(n3cccn3)C2)cn1 (stereo not drawn),Percent Effect,"30.3 µM, […]",-20.71%
Cc1cc(C)n(C2CCCN(C(=O)c3ccc(NC4CC4)nc3)C2)n1 (stereo not drawn),Percent Effect,"30 µM, 30.03 µM",3.181%
c1ccc(-c2cccc(N3CCC(NCCc4cscn4)CC3)c2)cc1,Percent Effect,"30.3 µM, […]",99.95%
c1cc(-c2cscn2)cc(N2CCC(NCCc3cccs3)CC2)c1,Percent Effect,"30.3 µM, […]",64.97%
O=C1CCCN1c1cccc(N2CCC(NCCc3cscn3)CC2)c1,Percent Effect,"30.3 µM, […]",6.374%
CC(C)CC(C)NC1CCN(c2cccc(-c3cscn3)c2)CC1 (stereo not drawn),Percent Effect,"30 µM, 30.03 µM",-3.57%
CN(C)CCCN(C)C1CCN(c2cccc(-c3cscn3)c2)CC1,Percent Effect,"30.3 µM, […]",17.15%
CN(Cc1nccs1)C1CCN(c2cccc(-c3cscn3)c2)CC1,Percent Effect,"30.3 µM, […]",-33.72%
CC1(c2ccc(Br)cc2)CC(=O)N(CC(N)=O)C1=O (stereo not drawn),Percent Effect,"30.3 µM, […]",-17.28%
Cn1cc(C(=O)CC2CCCN2C(=O)c2cccc3ncccc23)cn1 (stereo not drawn),Percent Effect,"30.3 µM, […]",-17.51%
Cc1ccc(C(=O)NCCC2CN(C3CCCC3)CCO2)c(C)c1 (stereo not drawn),Percent Effect,"30 µM, 30.03 µM",0.3212%
O=C(c1cc2c(Cl)cccc2[nH]1)N1CCN(CCc2ccccn2)CC1,Percent Effect,"30 µM, 30.03 µM",6.57%
CCOC(=O)c1ccc(S(=O)(=O)NCc2cccnc2N(C)C)cc1,Percent Effect,10 µM,-42.9%
Cc1ccc(CCC(=O)N(C)CCN2CCOCC2)c(C)c1,Percent Effect,"30 µM, 30.03 µM",15.97%
CCOc1ccc(CN2CCN(C(=O)c3cc(C4CC4)[nH]n3)CC2)cc1,Percent Effect,"30.3 µM, […]",-13.15%
same,Percent Effect,"10 mM, 10 mM as filed; unlikely as a test dose",-41.12%
CCOc1nnc(CN2CCCC(c3nc4ccccc4[nH]3)C2)s1 (stereo not drawn),Percent Effect,"30 µM, 30.03 µM",-9.691%
CCOc1ccc(CN2CCCC(c3cc4ncccc4[nH]3)C2)cc1 (stereo not drawn),Percent Effect,"30.3 µM, […]",100.2%
CC(=O)Nc1ccc(CN2CCCC(c3cc4ncccc4[nH]3)C2)cc1 (stereo not drawn),Percent Effect,"30.3 µM, […]",8.67%
Fc1ccc(CN2CCCC(c3cc4ncccc4[nH]3)C2)cc1 (stereo not drawn),Percent Effect,"30.3 µM, […]",55.67%
Cl.Cn1nc(C2CCCN(Cc3ccc(F)cc3)C2)c2nccnc21 (stereo not drawn),Percent Effect,"30.3 µM, […]",4.536%
O=S(=O)(C1CC1)N1Cc2nccn2CC(Cn2cncn2)C1 (stereo not drawn),Percent Effect,"30.3 µM, […]",-41.46%
CC1c2ncc(CN3CCN(C)CC3)n2CCN1Cc1ccc(F)cc1.O=C(O)C(F)(F)F.O=C(O)C(F)(F)F.O=C(O)C(F)(F)F (stereo not drawn),Percent Effect,"30.3 µM, […]",-44.2%
CN(Cc1ccco1)[C@@H]1CN(C(=O)c2cnccn2)C[C@@H]2CCCO[C@@H]21.O=C(O)C(F)(F)F,Percent Effect,"30 µM, 30.03 µM",-17.24%
COc1cc(N2CCC3(CCN(Cc4csc(C)n4)C3=O)C2)ncn1.O=C(O)C(F)(F)F (stereo not drawn),Percent Effect,"30.3 µM, […]",-84.03%
COCC1COCCC12CCN(S(=O)(=O)c1cccnc1)CC2.O=C(O)C(F)(F)F (stereo not drawn),Percent Effect,"30.3 µM, […]",-13.71%
O=C(COc1ccc2c(c1)CCC2)NS(=O)(=O)c1cccnc1,Percent Effect,10 µM,-70.49%
Cc1ccc(N2CC[C@@H]3[C@@H]2CCN3C(=O)Cc2ccccc2)nn1.O=C(O)C(F)(F)F,Percent Effect,"30.3 µM, […]",-46.46%
O=C(c1cccc(Cn2ccnc2)c1)N1CCCC(n2cccn2)C1 (stereo not drawn),Percent Effect,"30.3 µM, […]",2.699%
CN1CCOC(CNCc2cccc(OCc3ccccn3)c2)C1 (stereo not drawn),Percent Effect,"30 µM, 30.03 µM",-14.98%
Cc1nc(COc2ccc(CNCC3CN(C)CCO3)cc2)cs1 (stereo not drawn),Percent Effect,"30.3 µM, […]",-2.349%
CCN1CCOC(CNCc2ccc(OCc3ccccn3)cc2)C1 (stereo not drawn),Percent Effect,10 µM,-32.81%
Cc1ccc(OCc2nc(CNCC3CN(C)CCO3)cs2)cc1 (stereo not drawn),Percent Effect,10 µM,77.03%
CN1CCOC(CNCc2ccc(OCc3ccccn3)cc2)C1 (stereo not drawn),Percent Effect,"30.3 µM, […]",56.06%
same,Percent Effect,"10 mM, 10 mM as filed; unlikely as a test dose",-23.3%
Cc1nc(CNCC2CN(C)CCO2)cs1 (stereo not drawn),Percent Effect,"30.3 µM, […]",3.844%
Cc1ccc(S(=O)(=O)NCC(C)(C)N)c(F)c1.Cl,Percent Effect,"30 µM, 30.03 µM",-16.31%
Cc1cc(Oc2ccccc2F)nc(C2CCCCN2)n1.Cl.Cl (stereo not drawn),Percent Effect,"30.3 µM, […]",-25.86%
Cc1nn(C)c(N(C)C)c1CNC1CCc2c(Cl)cccc21.Cl (stereo not drawn),Percent Effect,"30.3 µM, […]",17.67%
CN(Cc1cn2c(n1)CN(C(=O)CC1CC1)CC2)Cc1ccco1.O=C(O)C(F)(F)F,Percent Effect,"30 µM, 30.03 µM",13.03%
CCc1nnc(NC(=O)c2ccc(C3CCCN3CC(C)C)s2)s1 (stereo not drawn),Percent Effect,"30.3 µM, […]",-0.9926%
CC(C)CN1CCCC1c1ccc(C(=O)Nc2cn(C)nn2)s1 (stereo not drawn),Percent Effect,"30.3 µM, […]",0.1891%
Cc1cnc(NC(=O)c2ccc(C3CCCN3CC(C)C)s2)s1 (stereo not drawn),Percent Effect,"30.3 µM, […]",0.4974%
CC(C)CN1CCCC1c1ccc(C(=O)Nc2cccnc2)s1 (stereo not drawn),Percent Effect,"30.3 µM, […]",100.5%
CC(C)CN1CCCC1c1ccc(C(=O)Nc2ccc3[nH]nnc3c2)s1 (stereo not drawn),Percent Effect,"30.3 µM, […]",85.03%
CC(C)CN1CCCC1c1ccc(C(=O)Nc2cc[nH]n2)s1 (stereo not drawn),Percent Effect,"30.3 µM, […]",23.5%
COCCN(C)C[C@@H]1CN(C(=O)c2ccc3c(c2)OCO3)C[C@@H]1CO,Percent Effect,"30 µM, 30.03 µM",-13.62%
CC(C)Cc1nc(OCC(N)=O)c(C#N)c2c1CCCC2,Percent Effect,"30 µM, 30.03 µM",-29.84%
CCS(=O)(=O)N1CCN(Cc2ccncc2)c2nc(C)ccc2C1.O=C(O)C(F)(F)F.O=C(O)C(F)(F)F,Percent Effect,"30 µM, 30.03 µM",13.64%
COc1cccc2c1OCC(C(=O)NCc1nc3c(s1)CCCC3)C2 (stereo not drawn),Percent Effect,"30 µM, 30.03 µM",60.51%
COc1cccc2c1OCC(C(=O)NCCc1nc3c(s1)CCC3)C2 (stereo not drawn),Percent Effect,"30 µM, 30.03 µM",-23.46%
COc1ccc2c(c1)OCC(C(=O)NCc1nc3c(s1)CCCC3)C2 (stereo not drawn),Percent Effect,"30 µM, 30.03 µM",-46.37%
Cc1ccc2c(c1)C(NC(=O)N(C)C)CC21CCN(C(C)C)CC1.O=C(O)C(F)(F)F (stereo not drawn),Percent Effect,"30.3 µM, […]",-8.347%
COCCN1CCC2(CC1)CC(NC(=O)C(C)C)c1ccccc1O2.O=C(O)C(F)(F)F (stereo not drawn),Percent Effect,"30.3 µM, […]",3.771%
CC(NCc1ccc(OCC(N)=O)cc1)c1ccc2c(c1)CCCC2 (stereo not drawn),Percent Effect,"30.3 µM, […]",58.39%
CC(NCc1ccc(OCC(N)=O)cc1)c1ccc(Cl)c(Cl)c1.Cl (stereo not drawn),Percent Effect,"30.3 µM, […]",16.7%
CC(NCc1ccc(OCC(N)=O)cc1)c1ccc(Cl)cc1.Cl (stereo not drawn),Percent Effect,"30.3 µM, […]",-11.6%
